AmpC no deterg: inhibitors of E. coli AmpC beta-lactamase without detergent; hit rate 0.52% among 330,000; P00811; AmpC nitrocefin hydrolysis, absorbance 480 nm, 0.0001% Triton; Potency, µM (series often up to 57.1 µM), inactives show at the highest dose activity change, negative = inhibition, usual class: inhibitors;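 note: plate controls were no compound for no effect and no enzyme for full effect; nearly all actives have a fitted effect of over 20% in size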
Target sequence (P00811 whole entry, looked up): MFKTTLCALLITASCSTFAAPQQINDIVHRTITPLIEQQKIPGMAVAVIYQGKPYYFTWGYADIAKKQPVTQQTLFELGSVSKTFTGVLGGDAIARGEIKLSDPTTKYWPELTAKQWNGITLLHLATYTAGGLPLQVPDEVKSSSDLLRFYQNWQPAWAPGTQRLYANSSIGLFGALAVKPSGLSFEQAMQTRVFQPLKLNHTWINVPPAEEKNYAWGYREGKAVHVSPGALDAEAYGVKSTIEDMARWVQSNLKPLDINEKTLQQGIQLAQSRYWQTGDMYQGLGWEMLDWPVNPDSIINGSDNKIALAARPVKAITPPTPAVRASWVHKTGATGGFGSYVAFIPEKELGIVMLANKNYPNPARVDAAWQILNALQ
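AmpC (5.3 nM in the dispensed reagent) in 20 mM phosphate pH 7.0 with 0.01% (detergent screen) or 0.0001% Triton X-100 was preincubated with compounds for 15 min at room temperature. Nitrocefin was then added from an 800 uM solution, and hydrolysis was followed at 480 nm.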
AMA1 RON2 block: AMA1-RON2 (P. falciparum) interaction inhibition | AlphaScreen AMA1-biotinylated RON2 peptide binding | Potency, µM (doses to about 58.2 µM), without a hit: top-dose activity change, negative = inhibition, usual class: inhibitors | hit rate 0.2% among 360,000 | AID 720542;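 note: 0% = vehicle wells and -100% = peptide control; nearly all actives have a fitted effect of over 45% in size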
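AMA1 (3D7) with his tag at 25 nM final met compounds first, then biotinylated RON2 peptide at 25 nM; detection used donor plus acceptor beads, 10 µg/mL apiece, read by AlphaScreen after 30 min at room temperature.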
Pf growth 96h: inhibits malaria parasite growth, 96 h; P. falciparum luciferase reporter growth, 96 h; Potency, µM (titrated, usually from 28.7 µM), without a hit: top-dose activity change, negative = inhibition, actives largely listed as inhibitors; hit rate 6.9% among 320,000
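Luminescence readout: decreased luciferase signal marks inhibited growth of reporter-expressing P. falciparum in infected red cells (2% hematocrit, 0.05% parasitemia final), exposed to compound two generations (96 h, 37 C, 5% CO2).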
Pf growth 48h: P. falciparum growth inhibition at 48 hours (one generation) | P. falciparum luciferase growth in erythrocytes, 48 h | Potency, µM (doses to about 28.7 µM), for the others: at the top dose activity change, negative = inhibition, usual class: inhibitors | hit rate 5.9% among 310,000
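Erythrocytes infected with P. falciparum carrying an integrated firefly luciferase reporter (2% hematocrit, 0.1% parasitemia final) were exposed to compounds in RPMI 1640 with 0.5% Albumax at 37 C, 5% CO2. Growth inhibition was scored as reduced luminescence.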
AmpC detergent: blocks E. coli AmpC beta-lactamase in detergent assay; P00811; AmpC hydrolysis of nitrocefin, absorbance 480 nm, 0.01% Triton; Potency, µM (top dose mostly 114 µM), without a hit: top-dose activity change, negative = inhibition, usual class: inhibitors; hit rate 0.041% among 370,000; AID 485294;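 note: 0% = no-compound wells and -100% = no-enzyme wells; nearly all actives have a fitted effect of over 25% in size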
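AmpC (5.3 nM in the dispensed reagent) in 20 mM phosphate pH 7.0 with 0.01% (detergent screen) or 0.0001% Triton X-100 was preincubated with compounds for 15 min at room temperature. Nitrocefin was then added from an 800 uM solution, and hydrolysis was followed at 480 nm.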
HCV inh: inhibitors of hepatitis C virus infection | Huh7.5.1 HCVcc-Cre infection, luciferase reporter, 44 h | Potency, µM (top dose mostly 41.8 µM), without a hit: top-dose activity change, negative = inhibition, usual class: inhibitors | hit rate 3.4% among 340,000
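Compounds are dispensed onto cells plated 4 h earlier at 1,000 per well, with HCVcc-Cre virus (about 0.5 moi) added next. Following 44 h of culture, luminescent signal is measured for 15 sec after 15 min with substrate at room temperature.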
* hit, by the source's call; i = inactive; ? = inconclusive; / = not tested or not shown; [ ] = remark or other dose. Compounds with a hit are over-represented: about 11% of the library has one in this group of screens. Calls come from the whole dose curve; as a rule, active = well fitted curve in the direction sought with a large enough effect; inconclusive = small, poorly fitted or top-dose-only effect, or another doubt; inactive = no such curve, though single readings can be large; an effect the other way counts as inactive or inconclusive. Unless noted, % is set by controls: 0 for no effect and ±100 for the full control effect; potency is the fitted concentration of half-maximal effect.

SMILES	AmpC no deterg	AMA1 RON2 block	Pf growth 96h	Pf growth 48h	AmpC detergent	HCV inh
CSc1ncc(C(=O)Nc2ccc(Br)cn2)c(C)n1	-30%	4%	1.9µM*	?	-4%	-26%
CCOc1ccc(-n2c(SCc3ccc([N+](=O)[O-])cc3)nnc2-c2ccccc2)cc1	-9%	-12%	4.7µM*	?	-4%	-30%
CCCCn1c(O)c(C(C)=NCc2ccc(F)cc2)c(=O)[nH]c1=O	-24%	0%	6.6µM*	-14%	?	-21%
CC(C)Cn1c(=O)c2c(nc3n2CCCN3CCc2ccccc2)n(C)c1=O	82%	-8%	7%[5.75 µM]	5.2µM*	-19%	10µM*
NC1=NC2(CCCCC2)N(c2ccc(F)cc2)C(N)=N1	-24%	-9%	-3%	13µM*	-7%	8%
N#CCCn1nc(-c2ccc([N+](=O)[O-])cc2)cc1Nc1ccccc1NC(=O)C(F)(F)F	-17%	17%	10µM*	10µM*	0%	-22%
CCCCOc1ccccc1NC(=O)Cn1c(-c2cncs2)nc2ccccc21	/	/	/	/	-1%	/
Cc1ccccc1Nc1nc(N)nc(COC(=O)CCS(=O)(=O)c2ccccc2)n1	2%	28%	-22%	?	-16%	8%
O=C(NCCO)C(=O)Nc1c2c(nn1-c1ccc(F)cc1)CSC2	/	/	/	/	4%	/
O=C(Nc1ccncc1)c1cc2ccccc2cc1O	-16%	3%	8.3µM*	?	?	?
Cc1ccc(-n2nc3ccc(N)cc3n2)cc1	-17%	-8%	22%	58%	-6%	?
Cc1cn2c(=O)cc(COC(=O)c3ccc(NC(=O)c4ccc(C(C)(C)C)cc4)cc3)nc2s1	/	/	/	/	-4%	/
COc1ccc(-c2n[nH]c(C)c2-c2cnn(-c3ccccc3)c2)c(O)c1	-34%	11%	i	-16%	-9%	-22%
Cc1ccc(-c2csc(NC(=O)c3ccc(S(=O)(=O)N4CCc5ccccc54)cc3)n2)cc1	-32%	-8%	13µM*	10µM*	-23%	4.5µM*
N/C(=N\OC(=O)c1ccc([N+](=O)[O-])cc1Cl)c1ccccn1	-7%	66%	?	117%	-14%	?
CCN(c1ccc(OC)cc1)S(=O)(=O)c1nnc(NC(=O)c2ccco2)s1	-35%	1%	5%	?	-10%	22%
O=C(C(=O)N1CCCCCC1)c1c[nH]c2ccccc12	-3%	-9%	-18%	-2%	0%	12%
Cn1nc(CC(=O)Nc2ccc3c(c2)OCCO3)c2ccccc2c1=O	-29%	4%	?	-10%	?	6.3µM*
C#CCOCCOCCOCCNc1nc(N2CCN(C(=O)CCCCCCCCCCNC(=O)Cn3cc(CCCCCN)nn3)CC2)nc(N2CCN(C(=O)CCCCCCCCCCNC(=O)[C@@H](CCC(=O)O)n3cc(CCCCCN)nn3)CC2)n1	295%	-15%	?	13µM*	3%	-7%
CCN(CC(=O)Nc1c(F)cccc1F)C(=O)c1ccc(NC(=O)CC2SC(N3CCCC3)=NC2=O)cc1 (centres undefined)	22%	-1%	13µM*	0%	0%	5%
CCOC(=O)c1ccc(NC(=O)Cn2nnc(-c3ccccc3)n2)cc1	-8%	-2%	-8%	7%	1%	-6%
COCCc1ncc(CN2CCC(C(=O)Nc3ccc(-n4cccn4)cc3)CC2)cn1	15%	3%	1%	?	3%	/
CN(C)CCCNc1ccc(-c2cc(Nc3cccc(Cl)c3)ncn2)cn1	54%	-9%	0.93µM*	1.9µM*	1%	?
O=C(O)COc1ccccc1C1C2C(=O)N(c3ccc(F)cc3)C(=O)C2ON1c1ccccc1 (centres undefined)	-19%	7%	2%	22%	?	-1%
Cc1ccc(CNC(=O)C(=O)Nc2c3c(nn2-c2ccc(F)cc2)CSC3)cc1	/	/	/	/	3%	/
SMILES	AmpC no deterg	AMA1 RON2 block	Pf growth 96h	Pf growth 48h	AmpC detergent	HCV inh
COc1ccc(-c2ccc(OC)c([C@H]3[C@H]4C=CC[C@@H](C)[C@@H]4C(=O)N3Cc3ccccc3)c2)cc1OC	-8%	-11%	?	?	7%	-5%[8.37 µM]
Cc1csc(NC(=O)CSc2ncnc3c2cnn3-c2ccccc2Cl)n1	-24%	-13%	-2%	0%	0%	18µM*
OC(CNCCC1C=Nc2ccccc21)Cn1c2ccc(Cl)cc2c2cc(Cl)ccc21 (centres undefined)	3%	?	?	2.6µM*	1%	?
CCC(=O)Nc1nnc(CSCc2ccc(F)cc2)s1	-8%	-4%	0.93µM*	/	2%	?
O=C(/C=C/c1ccc(Br)o1)NC(c1ccccc1)c1ccccc1	-31%	-11%	?	12µM*	1%	-14%
C=CCc1ccc(OC(=O)NC2CCCCC2)c(OC)c1	-23%	1%	-31%	38%	-12%	0%
CCOC(=O)N1CCN(CC(=O)Nc2ccccc2C(=O)Nc2ccccc2)CC1	-15%	-9%	39%	-25%	-5%	-2%
CN1CCN(C(=O)c2cccc(-c3cc(O)c4ncccc4c3)c2)CC1	-18%	/	10µM*	10µM*	?	/
O=C1CS/C(=N/N=C2CCCC2)N1	0%	81%	3.3µM*	-14%	7%	13%
CCc1ccc(NC(=O)Cn2c(=O)n(CCCCC(=O)NCc3ccc4c(c3)OCO4)c(=O)c3ccccc32)cc1	/	/	/	/	14%	/
Cc1cc(NC(=O)c2ccco2)cc(-c2nc3cc(Cl)ccc3o2)c1O	/	/	/	/	2%	/
COc1ccc(-c2csc(/C(C#N)=C\c3ccc(O)c([N+](=O)[O-])c3)n2)cc1OC	-26%	?	?	8.3µM*	-2%	8%
COc1ccccc1NC(=O)CC(=O)CSc1nnc(-c2ccc(C)cc2)n1C	-12%	8%	1%	12µM*	?	-17%
CC(C)c1ccc(Nc2sc(C(=O)c3ccccc3)c(N)c2S(=O)(=O)c2ccccc2)cc1	/	/	/	/	2%	/
Cc1cc(C)c2c(=O)n(CC(=O)N3CCC(Cc4ccccc4)CC3)sc2n1	-12%	/	11%	-2%	?	2%
Cc1cc(NC(=O)c2ccc3c(c2)C(=O)N(C)C3=O)no1	17%	-6%	2.9µM*	/	-8%	11%
Cc1nc(-c2ccccc2)sc1-c1n[nH]c(=S)n1C	-17%	79%	?	32%	-3%	8%
COc1ccccc1CNC(=O)CCCc1nnc2n(CC(C)C)c(=O)c3sccc3n12	/	/	/	/	19%	/
O=C(COCc1cc(-c2cccs2)on1)Nc1ccc(OC(F)(F)F)cc1	/	/	/	/	19%	/
Cc1c(Cl)cccc1NC(=O)Nc1nnc(N2CCCCCC2)s1	/	/	/	/	16%	/
COc1ccccc1-c1nc2n(n1)C(c1ccccc1Cl)C(C(=O)Nc1cccnc1)=C(C)N2 (centres undefined)	/	/	/	/	9%	/
CCCCn1nnc(NC(=O)c2ccc(-c3ccccc3[N+](=O)[O-])o2)n1	-1%[2.29 µM]	-7%	8.3µM*	-14%	?	?

From PubChem BioAssay
